# Source: publication PMC7862700, “An all-to-all approach to the identification of sequence-specific readers for epigenetic DNA modifications on cytosine”
# Target: CRX (Homo sapiens, UniProt O43186 1-299)
# Test: DAPPL (digital affinity profiling via proximity ligation, sequencing); 10 mM Tris-HCl pH 7.5, 50 mM NaCl, 1 mM DTT, 4% glycerol, room temperature, 30 min; GST-TFs on glutathione beads, 16-mer random dsDNA library, 0.1% formaldehyde crosslink after washing; high values mean tight binding
# Conditions: protein: recombinant; tags: N-terminal GST; dsDNA, one strand shown
# Summary of the method: (§1)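 GST fusions of human transcription factors were expressed in yeast and captured with glutathione beads. Once given DNA barcodes and pooled alongside a tag-only sample, they were incubated for 30 min at room temperature with 200 nmole of a random double-stranded 16-mer DNA library in Tris/NaCl/DTT/glycerol buffer, then washed, crosslinked (0.1% formaldehyde), proximity-ligated, PCR-amplified and sequenced on an Illumina NextSeq500. The binding signal of each hexamer is its read frequency for a factor divided by its frequency for the tag-only sample.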
# Chain of CRX (O43186 whole entry): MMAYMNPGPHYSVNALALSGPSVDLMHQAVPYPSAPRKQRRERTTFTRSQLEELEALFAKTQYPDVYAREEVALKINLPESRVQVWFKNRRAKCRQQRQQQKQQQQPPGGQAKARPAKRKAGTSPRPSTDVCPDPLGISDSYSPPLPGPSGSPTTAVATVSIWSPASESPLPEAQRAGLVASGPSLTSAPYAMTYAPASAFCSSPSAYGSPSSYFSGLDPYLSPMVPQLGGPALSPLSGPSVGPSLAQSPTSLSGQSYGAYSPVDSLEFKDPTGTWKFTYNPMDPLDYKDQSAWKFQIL
row,Sequence,binding signal
1,TAGTCC,"1.38 fold enrichment (6-mer frequency, TF over GST control)"
2,TGATAT,"1.08 fold enrichment (6-mer frequency, TF over GST control)"
3,GGAATT,"1.46 fold enrichment (6-mer frequency, TF over GST control)"
4,TTCGGC,"1.1 fold enrichment (6-mer frequency, TF over GST control)"
5,TCTGGG,"1.1 fold enrichment (6-mer frequency, TF over GST control)"
6,AGTAAT,"1.61 fold enrichment (6-mer frequency, TF over GST control)"

# Target: ETV1 (Homo sapiens, UniProt P50549 1-477)
# Test: as above
# Conditions: protein: recombinant; tags: N-terminal GST; dsDNA, one strand shown
# Summary of the method: as §1
# Chain of ETV1 (P50549 whole entry): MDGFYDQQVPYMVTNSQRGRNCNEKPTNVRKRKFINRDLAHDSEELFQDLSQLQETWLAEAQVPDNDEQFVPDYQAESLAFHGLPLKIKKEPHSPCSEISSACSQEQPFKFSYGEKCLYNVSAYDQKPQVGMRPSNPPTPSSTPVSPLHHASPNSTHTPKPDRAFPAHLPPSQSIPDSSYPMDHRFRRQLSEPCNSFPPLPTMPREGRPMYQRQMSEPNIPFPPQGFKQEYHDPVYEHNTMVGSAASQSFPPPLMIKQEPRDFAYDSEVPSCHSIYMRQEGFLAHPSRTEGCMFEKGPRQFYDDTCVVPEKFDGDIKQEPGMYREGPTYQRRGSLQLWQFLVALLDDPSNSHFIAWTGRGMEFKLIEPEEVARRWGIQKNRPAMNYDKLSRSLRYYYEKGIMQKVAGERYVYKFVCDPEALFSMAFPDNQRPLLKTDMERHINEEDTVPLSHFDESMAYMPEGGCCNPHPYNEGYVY
row,Sequence,binding signal
1,TGTACC,"1.37 fold enrichment (6-mer frequency, TF over GST control)"
2,ATCCAA,"1.18 fold enrichment (6-mer frequency, TF over GST control)"
3,TGAATG,"1.14 fold enrichment (6-mer frequency, TF over GST control)"
4,GGTTTA,"1.05 fold enrichment (6-mer frequency, TF over GST control)"
5,GTTCGA,"1.08 fold enrichment (6-mer frequency, TF over GST control)"
6,AGGAAA,"1.46 fold enrichment (6-mer frequency, TF over GST control)"
7,CCGACA,"1.28 fold enrichment (6-mer frequency, TF over GST control)"
8,GCCGAT,"1.07 fold enrichment (6-mer frequency, TF over GST control)"
9,CTGAAG,"1.08 fold enrichment (6-mer frequency, TF over GST control)"
10,AGGTTT,"1.1 fold enrichment (6-mer frequency, TF over GST control)"
11,TTATTA,"1.11 fold enrichment (6-mer frequency, TF over GST control)"
12,TAGTAA,"1.07 fold enrichment (6-mer frequency, TF over GST control)"
13,TGAGCT,"1.09 fold enrichment (6-mer frequency, TF over GST control)"
14,TTTGAG,"1.14 fold enrichment (6-mer frequency, TF over GST control)"
15,GTTAAT,"1 fold enrichment (6-mer frequency, TF over GST control)"
16,TGTACG,"1.24 fold enrichment (6-mer frequency, TF over GST control)"
17,AACTTG,"1.05 fold enrichment (6-mer frequency, TF over GST control)"
18,TAAGGT,"1.1 fold enrichment (6-mer frequency, TF over GST control)"
19,AAAAGT,"1.13 fold enrichment (6-mer frequency, TF over GST control)"
20,GCGTTC,"1.28 fold enrichment (6-mer frequency, TF over GST control)"
21,CTGCCA,"1.17 fold enrichment (6-mer frequency, TF over GST control)"
22,GCACTC,"1.33 fold enrichment (6-mer frequency, TF over GST control)"
23,AAACTG,"1.13 fold enrichment (6-mer frequency, TF over GST control)"
24,TAGTCC,"1.1 fold enrichment (6-mer frequency, TF over GST control)"
25,TCGCAC,"1.04 fold enrichment (6-mer frequency, TF over GST control)"
26,GAAACT,"1.27 fold enrichment (6-mer frequency, TF over GST control)"
27,GGAATT,"1.18 fold enrichment (6-mer frequency, TF over GST control)"
28,TTCGGC,"1.14 fold enrichment (6-mer frequency, TF over GST control)"
29,TCTGGG,"1.04 fold enrichment (6-mer frequency, TF over GST control)"
30,AGTAAT,"1.06 fold enrichment (6-mer frequency, TF over GST control)"

# Target: T1, ERF (Homo sapiens, UniProt P50548 1-548)
# T1 sequence: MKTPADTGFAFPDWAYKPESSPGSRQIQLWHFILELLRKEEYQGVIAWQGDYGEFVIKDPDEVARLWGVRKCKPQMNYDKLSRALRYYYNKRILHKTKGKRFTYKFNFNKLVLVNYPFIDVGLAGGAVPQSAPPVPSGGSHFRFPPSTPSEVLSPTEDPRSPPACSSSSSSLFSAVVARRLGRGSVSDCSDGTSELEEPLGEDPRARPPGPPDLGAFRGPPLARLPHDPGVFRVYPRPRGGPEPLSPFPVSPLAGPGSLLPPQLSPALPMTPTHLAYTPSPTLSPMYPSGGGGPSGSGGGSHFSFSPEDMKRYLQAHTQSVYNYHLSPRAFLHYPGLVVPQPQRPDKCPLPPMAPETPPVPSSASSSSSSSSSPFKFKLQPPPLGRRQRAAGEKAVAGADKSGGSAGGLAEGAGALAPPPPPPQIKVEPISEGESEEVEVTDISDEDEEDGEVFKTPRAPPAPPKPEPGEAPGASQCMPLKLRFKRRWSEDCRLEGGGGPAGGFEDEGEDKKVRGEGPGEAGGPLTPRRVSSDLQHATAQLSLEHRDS
# Test: as above
# Conditions: protein: recombinant; tags: N-terminal GST; dsDNA, one strand shown
# Summary of the method: as §1
row,Sequence,binding signal
1,GTTAAA,"1.09 fold enrichment (6-mer frequency, TF over GST control)"
2,TGTACC,"1.17 fold enrichment (6-mer frequency, TF over GST control)"
3,TGAATG,"1.14 fold enrichment (6-mer frequency, TF over GST control)"
4,GGTTTA,"1.11 fold enrichment (6-mer frequency, TF over GST control)"
5,GTTCGA,"1.23 fold enrichment (6-mer frequency, TF over GST control)"
6,AGGAAA,"1.34 fold enrichment (6-mer frequency, TF over GST control)"
7,CCGACA,"1.22 fold enrichment (6-mer frequency, TF over GST control)"
8,GCCGAT,"1.13 fold enrichment (6-mer frequency, TF over GST control)"
9,TGATCA,"1.15 fold enrichment (6-mer frequency, TF over GST control)"
10,AGTTAA,"1.1 fold enrichment (6-mer frequency, TF over GST control)"
11,CTGAAG,"1.26 fold enrichment (6-mer frequency, TF over GST control)"
12,AGGTTT,"1.13 fold enrichment (6-mer frequency, TF over GST control)"
13,TAGTAA,"1.09 fold enrichment (6-mer frequency, TF over GST control)"
14,TACTGG,"1.16 fold enrichment (6-mer frequency, TF over GST control)"
15,TGAGCT,"1.05 fold enrichment (6-mer frequency, TF over GST control)"
16,TTTGAG,"1.13 fold enrichment (6-mer frequency, TF over GST control)"
17,TGTACG,"1.14 fold enrichment (6-mer frequency, TF over GST control)"

row,Sequence,binding signal
1,AACTTG,"1.18 fold enrichment (6-mer frequency, TF over GST control)"
2,TCCCAG,"1.05 fold enrichment (6-mer frequency, TF over GST control)"
3,CGATAT,"1.1 fold enrichment (6-mer frequency, TF over GST control)"
4,TAAGGT,"1.06 fold enrichment (6-mer frequency, TF over GST control)"
5,GTTAAG,"1.03 fold enrichment (6-mer frequency, TF over GST control)"
6,TAGAAT,"1.17 fold enrichment (6-mer frequency, TF over GST control)"
7,GCGTTC,"1.11 fold enrichment (6-mer frequency, TF over GST control)"
8,CTGCCA,"1.18 fold enrichment (6-mer frequency, TF over GST control)"
9,CCCCGA,"1.15 fold enrichment (6-mer frequency, TF over GST control)"
10,GCACTC,"1.39 fold enrichment (6-mer frequency, TF over GST control)"
11,AAACTG,"1.03 fold enrichment (6-mer frequency, TF over GST control)"
12,TGATAT,"1.02 fold enrichment (6-mer frequency, TF over GST control)"
13,TCGCAC,"1.06 fold enrichment (6-mer frequency, TF over GST control)"
14,GAAACT,"1.03 fold enrichment (6-mer frequency, TF over GST control)"
15,GGAATT,"1.08 fold enrichment (6-mer frequency, TF over GST control)"
16,TTCGGC,"1.13 fold enrichment (6-mer frequency, TF over GST control)"
17,TCTGGG,"1.16 fold enrichment (6-mer frequency, TF over GST control)"

# Target: T2, ETV3L (Homo sapiens, UniProt Q6ZN32 1-361)
# T2 sequence: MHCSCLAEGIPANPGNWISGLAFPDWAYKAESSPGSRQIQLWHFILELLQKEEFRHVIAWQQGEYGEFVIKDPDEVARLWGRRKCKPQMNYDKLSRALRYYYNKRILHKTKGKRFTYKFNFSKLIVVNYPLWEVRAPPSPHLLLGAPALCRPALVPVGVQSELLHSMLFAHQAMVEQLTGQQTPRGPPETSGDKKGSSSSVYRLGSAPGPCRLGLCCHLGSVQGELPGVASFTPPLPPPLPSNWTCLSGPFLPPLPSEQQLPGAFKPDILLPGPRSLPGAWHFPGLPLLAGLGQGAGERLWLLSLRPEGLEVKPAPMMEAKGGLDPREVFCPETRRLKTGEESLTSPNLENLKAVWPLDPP
# Test: as above
# Conditions: protein: recombinant; tags: N-terminal GST; dsDNA, one strand shown
# Summary of the method: as §1
row,Sequence,binding signal
1,GTTAAA,"1.04 fold enrichment (6-mer frequency, TF over GST control)"
2,TGTACC,"1.34 fold enrichment (6-mer frequency, TF over GST control)"
3,ATCCAA,"1.2 fold enrichment (6-mer frequency, TF over GST control)"
4,TGAATG,"1.2 fold enrichment (6-mer frequency, TF over GST control)"
5,AGGAAA,"1.37 fold enrichment (6-mer frequency, TF over GST control)"
6,CCGACA,"1.24 fold enrichment (6-mer frequency, TF over GST control)"
7,GCCGAT,"1.07 fold enrichment (6-mer frequency, TF over GST control)"
8,TGATCA,"1.07 fold enrichment (6-mer frequency, TF over GST control)"
9,CTGAAG,"1.09 fold enrichment (6-mer frequency, TF over GST control)"
10,TTATTA,"1.11 fold enrichment (6-mer frequency, TF over GST control)"
11,TAGTAA,"1.04 fold enrichment (6-mer frequency, TF over GST control)"
12,TACTGG,"1.11 fold enrichment (6-mer frequency, TF over GST control)"
13,GTTAAT,"1.11 fold enrichment (6-mer frequency, TF over GST control)"
14,TGTACG,"1.2 fold enrichment (6-mer frequency, TF over GST control)"
15,AACTTG,"1.17 fold enrichment (6-mer frequency, TF over GST control)"
16,TCCCAG,"1.08 fold enrichment (6-mer frequency, TF over GST control)"

row,Sequence,binding signal
1,CGATAT,"1.14 fold enrichment (6-mer frequency, TF over GST control)"
2,AAAAGT,"1.08 fold enrichment (6-mer frequency, TF over GST control)"
3,GTTAAG,"1.01 fold enrichment (6-mer frequency, TF over GST control)"
4,TAGAAT,"1.09 fold enrichment (6-mer frequency, TF over GST control)"
5,GCGTTC,"1.15 fold enrichment (6-mer frequency, TF over GST control)"
6,CTGCCA,"1.25 fold enrichment (6-mer frequency, TF over GST control)"
7,CCCCGA,"1.23 fold enrichment (6-mer frequency, TF over GST control)"
8,GCACTC,"1.33 fold enrichment (6-mer frequency, TF over GST control)"
9,AAACTG,"1.08 fold enrichment (6-mer frequency, TF over GST control)"
10,TAGTCC,"1.12 fold enrichment (6-mer frequency, TF over GST control)"
11,TGATAT,"1.09 fold enrichment (6-mer frequency, TF over GST control)"
12,TCGCAC,"1.06 fold enrichment (6-mer frequency, TF over GST control)"
13,GAAACT,"1.22 fold enrichment (6-mer frequency, TF over GST control)"
14,TTCGGC,"1.05 fold enrichment (6-mer frequency, TF over GST control)"
15,TCTGGG,"1.11 fold enrichment (6-mer frequency, TF over GST control)"
16,AGTAAT,"1.07 fold enrichment (6-mer frequency, TF over GST control)"
